Test results: PubChem BioAssay AID772 (SRMLSC, 2007)
In all, about 3,300 compounds went through this assay and about 20 (0.6%) were called active.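 The calls were made as follows: active = growth inhibition above 90%, meaning viable cell count cut by more than 90% versus vehicle controls; inactive = growth inhibition below 90%.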 The full list was thinned out, with actives kept by preference.

Assay: HT29 colon tumor cell growth inhibition, primary screen, imaging, high content imaging, 72 h, CellTiter-Glo (AID 772);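 as to condensed nuclei: condensed means nuclear area below control median minus 1.5 SD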
Conditions: HCS imaging cell count, at 10 µM, stronger effect = higher value; for condensed nuclei: measured here: percent cells with condensed nuclei
[1] = measured here: ATP CellTiter-Glo viability

For `Cc1cc(C)n(Cc2ccc(C(=O)NCCC3=CCCCC3)o2)n1`, the growth inhibition was -19.5% (inactive), the growth inhibition [1] was 3.39% and the condensed nuclei was 3.56%.

In the case of `COc1ccc2[nH]c(C)c(C(=O)CN3CCN(C(=O)c4ccco4)CC3)c2c1`, the growth inhibition was -20.9% (inactive), the growth inhibition [1] was -49.5% and the condensed nuclei was 3.46%.

In the case of `O=C(O)c1cc2sccc2s1`, the growth inhibition was 33% (inactive), the growth inhibition [1] was -8.08% and the condensed nuclei was 8.44%.

In the case of `c1ccc(Cc2nn[nH]n2)cc1`, the growth inhibition was 14.9% (inactive), the growth inhibition [1] was -16.9% and the condensed nuclei was 4.71%.

In the case of `O=C(c1ccc2c3c(cccc13)C(=O)N(O)C2=O)N1CCCCC1`, the growth inhibition was 63.6% (inactive), the growth inhibition [1] was 65.6% and the condensed nuclei was 16.2%.

With `CC1(C)Cc2c(C#N)c(SCCOc3ccccc3)nc(N3CCOCC3)c2CO1` the growth inhibition was -23.3% (inactive), the growth inhibition [1] was -59.6% and the condensed nuclei was 0.88%.

For `Cn1c(=O)c2c(nc(Br)n2Cc2ccc3ccccc3c2)n(C)c1=O`, the growth inhibition was 57.1% (inactive), the growth inhibition [1] was 9.53% and the condensed nuclei was 5.08%.

For `O=C(NC1CCS(=O)(=O)C1)N1CCCCC1` (stereo unspecified), the growth inhibition was 28.2% (inactive), the growth inhibition [1] was 4.61% and the condensed nuclei was 9.88%.

With `Cc1cc(=O)[nH]c(SCC(=O)c2ccccc2)c1C#N` the growth inhibition was 27.9% (inactive), the growth inhibition [1] was -16.6% and the condensed nuclei was 2.93%.

With `COCCCNc1nc(-c2ccncc2)nc2ccccc12` the growth inhibition was 89.9% (inactive), the growth inhibition [1] was 86.6% and the condensed nuclei was 44.1%.

For `Cc1nnc(C)n1/N=C/c1cccn1C`, the growth inhibition was -26.9% (inactive), the growth inhibition [1] was -16.7% and the condensed nuclei was 2.68%.

In the case of `Cc1nc2ccccn2c(=O)c1CCN1CCC(C(=O)c2ccc(F)cc2)CC1`, the growth inhibition was 73.8% (inactive), the growth inhibition [1] was 86.5% and the condensed nuclei was 24.8%.

For `COCCCNC(=O)C(C#N)c1nc2ccccc2nc1N1CCN(Cc2ccccc2)CC1` (stereo unspecified), the growth inhibition was 0% (inactive), the growth inhibition [1] was 11.6% and the condensed nuclei was 4.88%.

With `COC(=O)/C=c1/s/c(=C(/C#N)C(=O)N2CCOCC2)n(-c2ccccc2)c1=O` the growth inhibition was -9.52% (inactive), the growth inhibition [1] was -73% and the condensed nuclei was 5.81%.

In the case of `CCCCCCc1cc2cc(-c3nnc(-c4ccccc4O)o3)c(=O)oc2cc1O`, the growth inhibition was 23.4% (inactive), the growth inhibition [1] was 12.5% and the condensed nuclei was 4.18%.

In the case of `Cc1cccc(OCC(=O)N2CCC(N3CCCCCC3)CC2)c1`, the growth inhibition was -20.3% (inactive), the growth inhibition [1] was -10.7% and the condensed nuclei was 13.8%.

With `S=C(N=Nc1ccccc1)NNc1ccccc1` the growth inhibition was 5.63% (inactive), the growth inhibition [1] was 9.94% and the condensed nuclei was 9.9%.

For `CN1CCCN=C1COC(=O)C(O)(c1ccccc1)C1CCCCC1` (stereo unspecified), the growth inhibition was -62.6% (inactive), the growth inhibition [1] was -21.5% and the condensed nuclei was 2.98%.

With `CCN(CC)C(=O)CSc1nc2ccccc2c(=O)n1CC1CCCCC1` the growth inhibition was 65.6% (inactive), the growth inhibition [1] was 31.7% and the condensed nuclei was 18.9%.

For `CCOc1ccc(-c2nc(C#N)c(N3CCN(CC)CC3)o2)cc1`, the growth inhibition was 33.8% (inactive), the growth inhibition [1] was -1.72% and the condensed nuclei was 5.03%.

In the case of `CCOc1ccc(C2C(C(=O)c3ccc(C)o3)=C(O)C(=O)N2CCN2CCOCC2)cc1OC` (stereo unspecified), the growth inhibition was -37.5% (inactive), the growth inhibition [1] was -33.6% and the condensed nuclei was 4.84%.

In the case of `Cc1c(C(=O)O)sc(=S)n1-c1ccccc1`, the growth inhibition was 46.5% (inactive), the growth inhibition [1] was 9.56% and the condensed nuclei was 3.47%.

In the case of `CCC(NC(=O)Nc1cc(OC)c(OC)c(OC)c1)(C(F)(F)F)C(F)(F)F`, the growth inhibition was 9.36% (inactive), the growth inhibition [1] was -14.6% and the condensed nuclei was 2.2%.

In the case of `CCOC(=O)C(Oc1ccc(=O)[nH]n1)C(C)=O` (stereo unspecified), the growth inhibition was -6.93% (inactive), the growth inhibition [1] was -59.3% and the condensed nuclei was 3.6%.

In the case of `CCOC(=O)c1ccc(NC(=O)CCC(CC)C(=O)O)cc1` (stereo unspecified), the growth inhibition was -26.9% (inactive), the growth inhibition [1] was -22.9% and the condensed nuclei was 2.9%.

With `Cc1ccc2[nH]c3c(N4CCCCCC4)ncnc3c2c1` the growth inhibition was 96.5% (active), the growth inhibition [1] was 96% and the condensed nuclei was 39.6%.

In the case of `COc1ccc(Cn2c(CCCO)nc3ccccc32)cc1OC`, the growth inhibition was 32.8% (inactive), the growth inhibition [1] was 6.64% and the condensed nuclei was 5.26%.

For `CN(C)CC(O)COc1cccc(OCC(O)CN(C)C)c1` (stereo unspecified), the growth inhibition was -49% (inactive), the growth inhibition [1] was -41% and the condensed nuclei was 5.18%.

In the case of `Cc1cc2c(c(=O)o1)C(CC(C)C)C(C#N)=C(N)O2` (stereo unspecified), the growth inhibition was 18.4% (inactive), the growth inhibition [1] was -9.11% and the condensed nuclei was 2.71%.

In the case of `CCOC(=O)c1c(C)n(C)c2ccc(O)c(S(=O)(=O)c3ccccc3)c12`, the growth inhibition was 0.86% (inactive), the growth inhibition [1] was -12.9% and the condensed nuclei was 2.84%.

In the case of `Clc1cccc(-c2nn3c(-c4cccc(Cl)c4)nnc3s2)c1`, the growth inhibition was -66.5% (inactive), the growth inhibition [1] was -37.2% and the condensed nuclei was 7.77%.

In the case of `Fc1ccc(C2C3=C(Nc4ncnn42)c2ccccc2OC3c2ccncc2)cc1` (stereo unspecified), the growth inhibition was 61.8% (inactive), the growth inhibition [1] was 20.5% and the condensed nuclei was 17.7%.

For `CCOC(=O)c1c(SC)nc(SC)c2c1CCC2`, the growth inhibition was -36.8% (inactive), the growth inhibition [1] was -48% and the condensed nuclei was 3.12%.

With `O=C1C(=O)N(Cc2cccnc2)C(c2ccccn2)/C1=C(/O)c1ccc(Br)cc1` (stereo unspecified) the growth inhibition was -60.8% (inactive), the growth inhibition [1] was -51.9% and the condensed nuclei was 3.93%.

With `O=C(CN1C(=O)c2ccccc2S1(=O)=O)NCCSCc1ccco1` the growth inhibition was 36.4% (inactive), the growth inhibition [1] was 6.94% and the condensed nuclei was 3.38%.

For `CC(=O)C1=C(NC(=O)c2ccccc2F)C[C@@H]2[C@H]1C2(C)C`, the growth inhibition was -1.88% (inactive), the growth inhibition [1] was -28.5% and the condensed nuclei was 2.19%.

With `CC1(C(=O)CSc2n[nH]c(-c3ccccc3Cl)n2)CCC(=O)O1` (stereo unspecified) the growth inhibition was -77.2% (inactive), the growth inhibition [1] was -34.5% and the condensed nuclei was 2.66%.
